Results reported in PubChem BioAssay (Tox21).
Records with an inconclusive call do not appear. Activity calls are given as the source filed them. Unless noted, the call rests on the fitted dose curve; in most records, active means well fitted curve in the direction sought with a large enough effect in the repeat runs; inconclusive means weak or mixed curves; inactive means no such curve, though single readings can be large; an effect the other way counts as inactive or inconclusive.

How the values were obtained:
[1] = qHTS assay for small molecules that induce genotoxicity in human embryonic kidney cells expressing luciferase-tagged ATAD5 (AID 651632); further: nearly all actives have a fitted effect of over 15% in size
Summary of the method: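 ATAD5-luc HEK293T, 2,000 cells/well; cpd or DMSO pin-transferred; 16 hr, 37C/5% CO2; Amplite 30 min RT; luminescence.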

[2] = qHTS assay for small molecule agonists of the p53 signaling pathway - cell viability (AID 651633; calls by dose curve;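 further: p53RE-bla HCT reporter cells with a stable beta-lactamase p53 reporter; series mostly up to about 83 µM; nearly all actives have a fitted effect of over 30% in size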)
Summary of the method: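 p53RE-bla cells, seeded at 4,000 per well and rested 5 h at 37 C/5% CO2, received compounds in DMSO for 16 h at 37 C. CellTiter-Glo was then added, and luminescence was read after 30 min at room temperature to gauge cytotoxicity.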

[3] = qHTS assay for small molecules that induce genotoxicity in human embryonic kidney cells expressing luciferase-tagged ATAD5 - cell viability (AID 651634; calls by dose curve; further: nearly all actives have a fitted effect of over 25% in size)
Summary of the method: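 Fluorescence from CellTiter-Fluor, reporting protease activity within live cells, served as the viability read-out. HEK293T cells carrying luciferase-tagged ATAD5 had been treated with compound for 15.5 hr at 37C.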

[4] = qHTS assay for small molecule disruptors of the mitochondrial membrane potential - cell viability (AID 720634; calls by dose curve;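 further: human HepG2 liver cancer cells; series mostly up to about 83 µM; nearly all actives have a fitted effect of over 20% in size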)
Summary of the method: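 Cells: HepG2, 2,000/well, attached overnight. Compound 1 hr, 37 C/5% CO2. +m-MPI dye, +CellTiter-Glo 30 min RT. Readout: luminescence (ATP).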

[5] = qHTS assay for small molecule disruptors of the mitochondrial membrane potential (AID 720635)
Summary of the method: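 HepG2 cells (2,000/well) attached overnight at 37C, then took compound for 1 hr at 37C, 5% CO2. Mito-MPS dye was added for 30 min; fluorescence was read at 490/535 nm (monomers) and 540/590 nm (aggregates).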

[6] = qHTS assay to test for compound auto fluorescence at 590 nm (red) in HepG2 cells (AID 720674)
Summary of the method: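 Rose Bengal sodium served as the red fluorophore standard. HepG2 monolayers (overnight attachment, MEM with 10% FBS) were exposed to test compounds for 1 hr at 37 C and read at Ex 540/Em 590 nm.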

[7] = qHTS assay to test for compound auto fluorescence at 535 nm (green) in HepG2 cells (AID 720675)
[8] = qHTS assay to test for compound auto fluorescence at 460 nm (blue) in HEK293 cells (AID 720678)
Summary of the method: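 Auto fluorescence in the blue band was quantified as triamterene equivalency. HEK293 cells were seeded at 2,000/well, dosed after a 4-5 hr attachment, and kept overnight at 37C before the 405/460 nm reading.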

[9] = qHTS assay to test for compound auto fluorescence at 590 nm (red) in HEK293 cells (AID 720679)
Summary of the method: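 Autofluorescence equivalency to Rose Bengal sodium, 540/590nm, in HEK293 cells exposed overnight to 23 nL compound per well.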

[10] = qHTS assay to test for compound auto fluorescence at 460 nm (blue) in HEK293 cell free culture (AID 720681)
Summary of the method: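 Test compounds were pinned into cell-free culture medium (DMEM with 10% FBS) and fluorescence was read directly at Ex/Em 405/460 nm. Signals were expressed as fluorescence equivalents of triamterene, with DMSO vehicle as control.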

[11] = qHTS assay to test for compound auto fluorescence at 535 nm (green) in HEK293 cell free culture (AID 720682)
Summary of the method: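 No cells present: wells hold DMEM supplemented with 10% FBS, into which compound or vehicle is pinned. Green emission is then recorded (485 nm excitation, 535 nm emission) and scaled to fluorescein.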

[12] = qHTS assay to test for compound auto fluorescence at 590 nm (red) in HEK293 cell free culture (AID 720683)
Summary of the method: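 Tox21 10K library compounds were pinned into cell-free DMEM with 10% FBS and fluorescence was read at excitation 540 nm. Activity is expressed as Rose Bengal sodium equivalency.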

[13] = qHTS assay to test for compound auto fluorescence at 590 nm (red) in HepG2 cell free culture (AID 720684)
Summary of the method: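 Red fluorescence (540 nm excitation, 590 nm emission) was measured after compound transfer into cell-free MEM supplemented with 10% FBS. Values are equivalencies against Rose Bengal sodium.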

[14] = qHTS assay to test for compound auto fluorescence at 460 nm (blue) in HepG2 cell free culture (AID 720685)
Summary of the method: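 Compound (23 nL) or DMSO pinned into cell-free MEM with 10% FBS; blue fluorescence read at 405/460 nm excitation/emission, expressed as auto-fluorescence equivalency to triamterene.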

[15] = qHTS assay to test for compound auto fluorescence at 460 nm (blue) in HepG2 cells (AID 720687)
Summary of the method: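 Cells (2,000/well in MEM with 10% FBS) attached overnight at 37 C, then were exposed to compound or DMSO for 1 hr at 37 C, 5% CO2. Fluorescence read at Ex/Em 405/460 nm, expressed as triamterene-equivalent signal.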

[16] = target: Glucocorticoid receptor (Homo sapiens) (UniProt P04150); test: qHTS assay to identify small molecule agonists of the glucocorticoid receptor (GR) signaling pathway (AID 720691; active means well fitted activation curve with a large enough effect in the signal ratio in the repeat runs, not every such curve was filed as active; the % refers to the signal ratio)
Summary of the method: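 Fluorescence intensity from LiveBLAzer B/G FRET substrate (2 h, room temperature) reports beta-lactamase expression driven by the glucocorticoid response element in GR-bla HeLa cells after 18 h compound exposure at 37 C.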

[17] = target: Glucocorticoid receptor (Homo sapiens) (UniProt P04150); test: qHTS assay to identify small molecule antagonists of the glucocorticoid receptor (GR) signaling pathway (AID 720692; active means well fitted inhibition curve with a large enough effect in the signal ratio in the repeat runs, not every such curve was filed as active; the % refers to the signal ratio)
Summary of the method: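 HeLa GR-bla cells; cmpd + dex 5 nM final, 18 h 37 C; LiveBLAzer B/G FRET substrate 2 h RT; fluorescence intensity read. Antagonist mode, qHTS.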

[18] = qHTS assay to test for compound auto fluorescence at 535 nm (green) in HEK293 cells (AID 720680)
[19] = qHTS assay to test for compound auto fluorescence at 535 nm (green) in HepG2 cell free culture (AID 720686)

Measured: Potency

Sequence of Glucocorticoid receptor (Homo sapiens) (P04150 whole entry, looked up): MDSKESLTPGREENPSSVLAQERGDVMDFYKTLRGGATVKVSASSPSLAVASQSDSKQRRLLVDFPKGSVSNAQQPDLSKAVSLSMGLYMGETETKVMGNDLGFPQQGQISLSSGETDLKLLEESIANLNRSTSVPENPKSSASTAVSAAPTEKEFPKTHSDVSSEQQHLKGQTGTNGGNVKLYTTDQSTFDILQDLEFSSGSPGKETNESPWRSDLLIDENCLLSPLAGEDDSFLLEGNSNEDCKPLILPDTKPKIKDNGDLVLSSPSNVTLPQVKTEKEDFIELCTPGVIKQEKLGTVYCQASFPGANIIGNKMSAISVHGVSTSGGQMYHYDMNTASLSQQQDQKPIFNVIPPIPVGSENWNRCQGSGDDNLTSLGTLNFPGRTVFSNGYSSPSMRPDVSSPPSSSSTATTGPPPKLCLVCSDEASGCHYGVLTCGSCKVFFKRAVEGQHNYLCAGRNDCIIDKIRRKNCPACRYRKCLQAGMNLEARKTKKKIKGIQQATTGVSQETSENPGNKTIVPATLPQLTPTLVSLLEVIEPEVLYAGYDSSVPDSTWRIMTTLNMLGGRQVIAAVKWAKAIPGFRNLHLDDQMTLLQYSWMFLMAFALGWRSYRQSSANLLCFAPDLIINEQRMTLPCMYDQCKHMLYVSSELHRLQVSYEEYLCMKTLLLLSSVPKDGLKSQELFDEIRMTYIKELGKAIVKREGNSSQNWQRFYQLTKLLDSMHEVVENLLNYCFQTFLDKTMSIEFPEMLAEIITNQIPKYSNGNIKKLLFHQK

Cc1ccccc1C(=O)N1CC/C(=N\OS(=O)(=O)O)c2ccc(Cl)cc21
inactive: [1] | [2] | [3] | [4] | [5] | [6] | [7] | [8] | [9] | [10] | [11] | [12] | [13] | [14] | [15] | [16] | [17]

O=c1[nH]c(=O)c2[nH]c(=O)[nH]c2[nH]1
inactive: [1] | [2] | [3] | [4] | [5] | [6] | [8] | [9] | [18] | [10] | [11] | [12] | [13] | [14] | [19] | [15] | [16] | [17]

Cc1c(C(C)C)c(=O)n(-c2ccccc2)n1C
inactive: [1] | [2] | [3] | [4] | [6] | [7] | [8] | [9] | [10] | [11] | [12] | [13] | [14] | [19] | [15]

CCCOCCOCCOCCO
inactive: [1] | [2] | [3] | [4] | [6] | [7] | [8] | [9] | [10] | [11] | [12] | [13] | [19] | [15]

O=C(O)/C=C/c1ccccc1
inactive: [1] | [2] | [3] | [4] | [5] | [6] | [7] | [18] | [10] | [11] | [12] | [13] | [14] | [19] | [15] | [16] | [17]

O=C(/C=C/c1ccccc1)NCCO
inactive: [1] | [2] | [3] | [4] | [6] | [7] | [8] | [9] | [18] | [10] | [11] | [12] | [13] | [14] | [15] | [16]

C[C@H]1O[C@H](O[C@H]2[C@H](O)[C@@H](O)[C@@H](O[C@H]3[C@H](O)[C@@H](O)[C@H](O)O[C@@H]3CO)O[C@@H]2CO)[C@H](O)[C@@H](O)[C@@H]1N[C@H]1C=C(CO)[C@@H](O)[C@H](O)[C@H]1O
inactive: [1] | [2] | [3] | [4] | [5] | [6] | [7] | [8] | [9] | [18] | [10] | [11] | [12] | [13] | [14] | [19] | [15] | [17]

CC(C)(C)c1ccc(C=O)cc1
inactive: [1] | [2] | [3] | [4] | [5] | [6] | [7] | [8] | [9] | [18] | [10] | [11] | [12] | [13] | [14] | [19] | [15] | [16]

C=CCOc1c(Br)cc(Br)cc1Br
inactive: [1] | [2] | [3] | [4] | [6] | [7] | [8] | [9] | [18] | [10] | [11] | [12] | [13] | [14] | [19] | [15] | [16]

CCC1Nc2cc(Cl)c(S(N)(=O)=O)cc2S(=O)(=O)N1 (stereo not given)
inactive: [1] | [2] | [3] | [4] | [6] | [8] | [9] | [18] | [10] | [11] | [12] | [13] | [14] | [19] | [15]

CNC(=O)C(c1ccccc1)c1ccccc1
inactive: [1] | [2] | [3] | [4] | [6] | [7] | [9] | [18] | [10] | [11] | [12] | [13] | [14] | [19] | [15] | [16] | [17]

Cc1nc([N+](=O)[O-])cn1-c1ccc([N+](=O)[O-])cc1
inactive: [1] | [2] | [3] | [4] | [6] | [7] | [8] | [18] | [10] | [11] | [12] | [13] | [14] | [19] | [15] | [16] | [17]

CCCCCCCCCCCCOC(C)=O
inactive: [1] | [2] | [3] | [4] | [6] | [7] | [9] | [18] | [10] | [11] | [12] | [13] | [14] | [19] | [15]

CC(=O)/C=C/c1ccco1
inactive: [1] | [2] | [4] | [5] | [6] | [7] | [8] | [18] | [10] | [11] | [12] | [13] | [14] | [19] | [15]

O=P(O)(O)OCC(O)CO (stereo not given)
inactive: [1] | [2] | [3] | [4] | [6] | [7] | [8] | [18] | [10] | [11] | [12] | [13] | [14] | [19] | [15]

O=c1cc(O)c(Cl)c[nH]1
inactive: [1] | [2] | [4] | [5] | [6] | [7] | [8] | [9] | [18] | [10] | [11] | [12] | [13] | [14] | [19] | [15]
